# Assay results published in PubChem BioAssay.
# Entries with a potency or affinity are not part of this list. Records with an inconclusive call do not appear. Activity calls are given as the source filed them.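 How the source made its calls: active means signal-lowering compounds whose fitted half-maximal concentration is at or below twice the top tested dose in every run; inconclusive means runs disagree, flat 30 to 70% inhibition, or poor curve fit; inactive means the rest.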
# Experiment: inhibitors of CMV-promoter luciferase reporter, dose response, counter-screen for Pax8 inhibitor project, cell-based, HEK293, luminescence, dry powder (AID 743020);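 further: HEK293 cells stably expressing the CMV luciferase reporter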
# Conditions: SteadyGlo luminescence, 24 h; series mostly up to 35 µM
row,SMILES,outcome
1,C[C@@H]1CCCCO[C@@H](CN(C)Cc2ccc(C(F)(F)F)cc2)[C@H](C)CN([C@@H](C)CO)C(=O)c2cc(NS(=O)(=O)c3ccc(Cl)cc3)ccc2O1,inactive
2,COc1ccc2c3c([nH]c2c1)[C@@H](CO)N(C(=O)Nc1cccc(F)c1)CC31CCN(S(=O)(=O)c2cccc(C)c2)CC1,inactive
3,Cc1ccc(S(=O)(=O)N(C)C[C@@H]2Oc3ccc(NC(=O)Nc4ccc(C(F)(F)F)cc4)cc3CC(=O)N([C@@H](C)CO)C[C@@H]2C)cc1,inactive
4,COc1ccc(C#Cc2ccc([C@H]3[C@@H](CO)N4CCCCN(C(=O)Nc5ccccc5)C[C@H]34)cc2)cc1,inactive
5,C[C@H]1CCCCO[C@@H](CN(C)Cc2ccncc2)[C@@H](C)CN([C@@H](C)CO)C(=O)c2cc(NC(=O)Nc3ccc(C(F)(F)F)cc3)ccc2O1,inactive
6,C[C@@H]1CN([C@H](C)CO)C(=O)c2cc(NC(=O)Cc3ccccc3)ccc2O[C@@H](C)CCCCO[C@H]1CN(C)Cc1ccc(C(F)(F)F)cc1,inactive
7,O=C(C1CCC1)N1CCCCN2[C@H](CO)[C@H](c3ccc(-c4cccc(F)c4)cc3)[C@H]2C1,inactive
8,C[C@H]1CCCCO[C@H](CN(C)C(=O)Nc2ccc(C(F)(F)F)cc2)[C@@H](C)CN([C@@H](C)CO)C(=O)c2cc(NS(=O)(=O)c3cccs3)ccc2O1,inactive
9,COc1cc(/C=C/C(=O)N2CCC=CC2=O)cc(OC)c1OC,inactive
10,CCOc1ccc(C2=Nn3c(nnc3-c3ccccc3OC)SC2)cc1,inactive
11,C[C@@H]1CN([C@@H](C)CO)C(=O)c2cc(N(C)C)ccc2O[C@@H](C)CCCCO[C@H]1CN(C)S(=O)(=O)c1ccc(F)cc1,inactive
